Out of some 5,500 compounds screened, about 2,000 (36%) were called active. Not shown: some 18% with an inconclusive outcome. No stated cut-off is given here; in the data, active means normalized growth mostly below about 0.91 (no sharp cut-off); inconclusive means no clear call, values can overlap the other calls; inactive means mostly above about 0.92. This is one part of the list.
Assay: chemical genetic growth profiling, strain panel (AID 1159580);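 further: tested at 20 µM; growth read once vehicle control cultures reached saturation at 30 °C; 1 = growth at the plate median or of vehicle wells; lower values mean less growth of the strain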
Conditions: S. cerevisiae deletion strains, growth OD
[1] = locus YAR019C, strain CDC15, active compounds read low
[2] = locus YBL105C, strain PKC1, active compounds read low
[3] = locus YBR135W, strain CKS1, active compounds read low
[4] = locus YBR136W, strain MEC1, active compounds read low
[5] = locus YBR160W, strain CDC28, active compounds read low
[6] = locus YDL017W, strain CDC7, active compounds read low
[7] = locus YDL028C, strain MPS1, active compounds read low
[8] = locus YDL101C, strain DUN1, active compounds read low
[9] = locus YDL108W, strain KIN28, active compounds read low
[10] = locus YDL132W, strain cdc53, active compounds read low
[11] = locus YDL214C, strain PRR2, active compounds read low
[12] = locus YDR052C, strain DBF4, active compounds read low
[13] = locus YDR054C, strain cdc34, active compounds read low
[14] = locus YDR226W, strain ADK1, active compounds read low
[15] = locus YDR477W, strain SNF1, active compounds read low
[16] = locus YER123W, strain YCK3, active compounds read low
[17] = locus YER133W, strain GLC7, active compounds read low
[18] = locus YFL009W, strain cdc4, active compounds read low
[19] = locus YFL029C, strain CAK1, active compounds read low
[20] = locus YFR003C, strain YPI1, active compounds read low
[21] = locus YFR019W, strain FAB1, active compounds read low
[22] = locus YFR028C, strain CDC14, active compounds read low
[23] = locus YGR040W, strain KSS1, active compounds read low
[24] = locus YGR052W, strain FMP48, active compounds read low
[25] = locus YGR092W, strain DBF2, active compounds read low
[26] = locus YHR030C, strain SLT2, active compounds read low
[27] = locus YHR079C, strain IRE1, active compounds read low
[28] = locus YHR082C, strain KSP1, active compounds read low
[29] = locus YHR205W, strain SCH9, active compounds read low
[30] = locus YIL147C, strain SLN1, active compounds read low
[31] = locus YJL095W, strain BCK1, active compounds read low
[32] = locus YJL128C, strain PBS2, active compounds read low
[33] = locus YJL157C, strain FAR1, active compounds read low
[34] = locus YJR016C, strain ILV3, active compounds read low
[35] = locus YJR066W, strain TOR1 (second series), active compounds read low
[36] = locus YJR066W, strain TOR1, active compounds read low
[37] = locus YKL048C, strain ELM1, active compounds read low
[38] = locus YKL067W, strain YNK1, active compounds read low
[39] = locus YKL101W, strain HSL1, active compounds read low
[40] = locus YKL193C, strain SDS22, active compounds read low
[41] = locus YKL203C, strain TOR2, active compounds read low
[42] = locus YLR113W, strain HOG1, active compounds read low
[43] = locus YLR133W, strain CKI1, active compounds read low
[44] = locus YLR403W, strain SFP1, active compounds read low
[45] = locus YML070W, strain DAK1, active compounds read low
[46] = locus YMR001C, strain CDC5, active compounds read low
[47] = locus YMR205C, strain PFK2 (second series), active compounds read low
[48] = locus YMR277W, strain FCP1, active compounds read low
[49] = locus YNL006W, strain LST8, active compounds read low
[50] = locus YNL020C, strain ARK1, active compounds read low
[51] = locus YNL161W, strain CBK1, active compounds read low
[52] = locus YNL183C, strain NPR1, active compounds read low
[53] = locus YNL207W, strain RIO2, active compounds read low
[54] = locus YNL222W, strain SSU72, active compounds read low
[55] = locus YNL307C, strain MCK1 (second series), active compounds read low
[56] = locus YOL078W, strain AVO1, active compounds read low
[57] = locus YOL136C, strain PFK27, active compounds read low
[58] = locus YOR061W, strain CKA2, active compounds read low
[59] = locus YOR119C, strain RIO1, active compounds read low
[60] = locus YOR231W, strain MKK1, active compounds read low
[61] = locus YOR329C, strain SCD5, active compounds read low
[62] = locus YPL031C, strain PHO85, active compounds read low
[63] = locus YPL153C, strain RAD53, active compounds read low
[64] = locus YPL204W, strain HRR25, active compounds read low
[65] = locus YPL209C, strain IPL1, active compounds read low
[66] = locus YPL256C, strain CLN2, active compounds read low
[67] = locus YPR025C, strain CCL1, active compounds read low
[68] = locus YPR106W, strain ISR1, active compounds read low
[69] = locus YPR111W, strain DBF20, active compounds read low
[70] = strain NNK1, active compounds read low
[71] = strain TSCII, active compounds read low

Measured: normalized growth

Cc1ccc(-c2csc(-c3ccncc3)n2)cc1
inactive: [2] 0.928 | [3] 0.903 | [4] 0.912 | [5] 0.909 | [6] 0.922 | [7] 0.898 | [9] 0.914 | [11] 0.781 | [12] 0.938 | [13] 0.879 | [14] 0.905 | [18] 0.89 | [19] 0.89 | [20] 0.921 | [21] 0.859 | [23] 0.718 | [24] 0.717 | [27] 0.674 | [28] 0.747 | [29] 0.72 | [30] 0.915 | [32] 0.919 | [33] 0.764 | [34] 0.922 | [35] 0.753 | [36] 0.53 | [37] 0.928 | [38] 0.758 | [39] 0.872 | [41] 0.782 | [43] 0.837 | [44] 0.706 | [45] 0.788 | [46] 0.91 | [47] 0.771 | [49] 0.925 | [50] 0.842 | [51] 0.909 | [52] 0.672 | [53] 0.905 | [54] 0.897 | [55] 0.773 | [57] 0.814 | [58] 0.89 | [59] 0.719 | [60] 0.691 | [61] 0.92 | [63] 0.688 | [65] 0.913 | [67] 0.914 | [68] 0.924 | [69] 0.902 | [70] 0.911
active: [1] 0.888 | [8] 0.912 | [10] 0.891 | [15] 0.68 | [16] 0.615 | [17] 0.661 | [22] 0.89 | [25] 0.441 | [26] 0.423 | [31] 0.374 | [40] 0.879 | [42] 0.653 | [48] 0.865 | [56] 0.866 | [62] 0.649 | [64] 0.618 | [66] 0.697 | [71] 0.873

Brc1ccc(-c2csc(-c3ccncc3)n2)cc1
inactive: [1] 0.909 | [2] 0.943 | [3] 0.904 | [4] 0.916 | [5] 0.904 | [6] 0.923 | [7] 0.92 | [9] 0.932 | [10] 0.94 | [11] 0.848 | [15] 0.705 | [16] 0.703 | [19] 0.911 | [20] 0.942 | [21] 0.874 | [22] 0.895 | [27] 0.632 | [28] 0.635 | [29] 0.622 | [30] 0.919 | [32] 0.958 | [33] 0.847 | [34] 0.914 | [35] 0.797 | [37] 0.889 | [38] 0.856 | [39] 0.889 | [40] 0.891 | [43] 0.844 | [44] 0.689 | [45] 0.77 | [46] 0.901 | [47] 0.854 | [48] 0.892 | [49] 0.939 | [50] 0.868 | [51] 0.908 | [54] 0.938 | [55] 0.847 | [56] 0.898 | [57] 0.846 | [58] 0.925 | [61] 0.933 | [62] 0.687 | [65] 0.919 | [67] 0.92 | [68] 0.919 | [69] 0.902 | [71] 0.88
active: [8] 0.888 | [12] 0.892 | [13] 0.862 | [14] 0.895 | [17] 0.683 | [18] 0.878 | [23] 0.59 | [24] 0.41 | [25] 0.443 | [26] 0.312 | [31] 0.149 | [36] 0.24 | [41] 0.221 | [42] 0.315 | [52] 0.257 | [53] 0.839 | [59] 0.306 | [60] 0.488 | [63] 0.609 | [64] 0.64 | [66] 0.578 | [70] 0.875

From PubChem BioAssay AID1159580 (chemical genetic matrix, 2015)
